Test results as given in PubChem BioAssay (Tox21).
“And” between values parts separate entries of the source, which are not always exact repeats. Equal values may be shown once. Inconclusive results are not listed. The source made the active and inactive calls. Unless noted, calls follow the shape of the dose curve; as a rule, active = well fitted curve in the direction sought with a large enough effect in the repeat runs; inconclusive = weak or mixed curves; inactive = no such curve, though single readings can be large; an effect the other way counts as inactive or inconclusive.

Tests used:
[1] = qHTS assay to identify small molecule agonists of H2AX - cell viability counter screen (AID 1224847; calls by dose curve;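 also: wild-type CHO-K1 cells; top concentration of the series differs between compounds; nearly all actives have a fitted effect of over 30% in size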)
Outline: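 After overnight plating of 1000 CHO-K1 cells per well, a 15-concentration compound series was applied for 3 hr at 37C. Luminescence from CellTiter-Glo, read following 30 min at room temperature, reflected cell viability.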

[2] = qHTS assay to identify small molecule antagonists of the estrogen related receptor (ERR) signaling pathway from Tox21 library (AID 1224848); also: nearly all actives have a fitted effect of over 50% in size
Outline: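 Screening used an ERR reporter line supplied by NTP, exposed for 18 h at 37 C to library compounds delivered in DMSO. Signal was luciferase luminescence developed with ONE-Glo at room temperature for 30 min.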

[3] = qHTS assay to identify small molecule agonists of the estrogen related receptor (ERR) signaling pathway from Tox21 library (AID 1224849; calls by dose curve; also: nearly all actives have a fitted effect of over 15% in size); conditions: ERR reporter cell line, ONE-Glo luciferase, 18 h; at 92.4 µM (top of the series)
Outline: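 ERR cells, 6 h pre-incubation 37 C/5% CO2; cpd in DMSO pinned; 18 h 37 C; ONE-Glo added, 30 min RT; luminescence read. Agonist mode, qHTS.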

[4] = qHTS RealTime-Glo MT Cell Viability Assay in HepG2 cells - 24 hour (AID 1224867); also: nearly all actives have a fitted effect of over 50% in size
Outline: (§1)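 Real-time, nonlytic viability: 600 HepG2 cells/well mixed with NanoLuc enzyme plus prosubstrate; 5 h settle, compound (DMSO) added by pintool; luminescence monitored over 40 h at 37 C.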

[5] = qHTS RealTime-Glo MT Cell Viability Assay in HEK293 cells - 32 hour (AID 1224868); also: top concentration of the series differs between compounds; nearly all actives have a fitted effect of over 50% in size
Outline: (§2)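 Cells + reagent dispensed (600 cells/well, HEK293) → 5 h at 37 C/5% CO2 → 23 nL compound in DMSO pinned → 40 h at 37 C → luminescence read at 0, 8, 16, 24, 32, 40 h.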

[6] = A CellTox Green Cytotoxicity Assay to monitor cytotoxicity in HEK293 cells - 0 hour (AID 1224869); also: nearly all actives have a fitted effect of over 50% in size
Outline: (§3)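 Nonlytic real-time cytotoxicity: HEK293 + CellTox Green reagent plated, 5 h preincubation, pintool compound addition (23 nL in DMSO), 37 C for 40 h, fluorescence measured at successive time points.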

[7] = qHTS RealTime-Glo MT Cell Viability Assay in HepG2 cells - 40 hour (AID 1224870); also: nearly all actives have a fitted effect of over 50% in size
Outline: (§4)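 HepG2 cells mixed with RealTime-Glo MT reagents (NanoLuc plus cell-permeant prosubstrate) were seeded at 600 cells/well, incubated 5 h at 37 C/5% CO2, then pinned with compounds in DMSO; nonlytic luminescence tracked viability during 40 h treatment.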

[8] = A CellTox Green Cytotoxicity Assay to monitor cytotoxicity in HEK293 cells - 40 hour (AID 1224871); also: nearly all actives have a fitted effect of over 45% in size
Outline: as §3

[9] = qHTS RealTime-Glo MT Cell Viability Assay in HEK293 cells - 16 hour (AID 1224872)
Outline: as §2

[10] = qHTS RealTime-Glo MT Cell Viability Assay in HepG2 cells - 8 hour (AID 1224873); also: nearly all actives have a fitted effect of over 55% in size
Outline: as §4

[11] = A CellTox Green Cytotoxicity Assay to monitor cytotoxicity in HEK293 cells - 24 hour (AID 1224875); also: nearly all actives have a fitted effect of over 45% in size
Outline: as §3

[12] = A CellTox Green Cytotoxicity Assay to monitor cytotoxicity in HepG2 cells - 16 hour (AID 1224876); also: nearly all actives have a fitted effect of over 45% in size
Outline: (§5)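 Read-out is fluorescence of a cyanine dye excluded from live cells that stains DNA of dead HepG2 cells, with signal proportional to cytotoxicity. Plates were read at 0, 8, 16, 24, 32 and 40 h after compound addition.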

[13] = qHTS RealTime-Glo MT Cell Viability Assay in HepG2 cells - 32 hour (AID 1224877); also: nearly all actives have a fitted effect of over 55% in size
Outline: as §1

[14] = A CellTox Green Cytotoxicity Assay to monitor cytotoxicity in HepG2 cells - 24 hour (AID 1224878); also: nearly all actives have a fitted effect of over 45% in size
Outline: as §5

[15] = A CellTox Green Cytotoxicity Assay to monitor cytotoxicity in HepG2 cells - 40 hour (AID 1224879); also: nearly all actives have a fitted effect of over 40% in size
Outline: as §5

[16] = qHTS RealTime-Glo MT Cell Viability Assay in HEK293 cells - 0 hour (AID 1224880)
Outline: (§6)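 Cells were seeded together with NanoLuc luciferase and a prosubstrate that viable cells reduce to a luciferase substrate. After a 5 h incubation at 37 C/5% CO2, compounds were added and luminescence was measured repeatedly during 40 h of treatment.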

[17] = A CellTox Green Cytotoxicity Assay to monitor cytotoxicity in HEK293 cells - 32 hour (AID 1224881); also: nearly all actives have a fitted effect of over 40% in size
Outline: as §3

[18] = A CellTox Green Cytotoxicity Assay to monitor cytotoxicity in HepG2 cells - 0 hour (AID 1224882); also: nearly all actives have a fitted effect of over 35% in size
Outline: as §5

[19] = A CellTox Green Cytotoxicity Assay to monitor cytotoxicity in HepG2 cells - 32 hour (AID 1224883); also: nearly all actives have a fitted effect of over 50% in size
Outline: as §5

[20] = qHTS RealTime-Glo MT Cell Viability Assay in HEK293 cells - 40 hour (AID 1224874); conditions: RealTime-Glo luminescence; max response: stronger effect = lower value; also: nearly all actives have a fitted effect of over 50% in size
Outline: as §6
% is scaled to controls: 0 for no effect and ±100 for the full control effect.

CCC(O)OCCCOC (configuration not stated)
inactive: Potency [1] | Potency [2] | activity change, positive = activation [3] 1.37% and 8.84% | outcome [4] | Potency [5] | outcome [6] | outcome [7] | Potency [8] | Potency [9] | outcome [10] | Potency [11] | Potency [12] | outcome [13] | Potency [14] | Potency [15] | Potency [16] | Potency [17] | outcome [18] | Potency [19]

Nc1ccccc1[N+](=O)[O-]
inactive: Potency [1] | Potency [2] | activity change, positive = activation [3] 9.45% and 1.58% | outcome [4] | Potency [5] | outcome [6] | outcome [7] | Potency [8] | Potency [9] | outcome [10] | Potency [11] | Potency [12] | outcome [13] | Potency [14] | Potency [15] | Potency [16] | Potency [17] | outcome [18] | Potency [19]

OCCOCCOCCO
inactive: Potency [1] | Potency [2] | activity change, positive = activation [3] -2.92% and 6.58% | outcome [4] | outcome [6] | outcome [7] | Potency [8] | Potency [9] | outcome [10] | Potency [11] | Potency [12] | outcome [13] | Potency [14] | Potency [15] | Potency [16] | Potency [17] | outcome [18] | Potency [19]

CC1=C(C)S(=O)(=O)CCS1(=O)=O
inactive: Potency [1] | Potency [2] | activity change, positive = activation [3] 10.9% | outcome [4] | outcome [6] | outcome [7] | Potency [8] | Potency [9] | outcome [10] | Potency [11] | Potency [12] | outcome [13] | Potency [14] | Potency [15] | Potency [16] | Potency [17] | outcome [18] | Potency [19]

Cc1cccnc1
inactive: Potency [1] | Potency [2] | activity change, positive = activation [3] 2.78% and 3.63% | outcome [4] | outcome [6] | outcome [7] | Potency [8] | Potency [9] | outcome [10] | Potency [11] | Potency [12] | outcome [13] | Potency [14] | Potency [15] | Potency [16] | Potency [17] | outcome [18] | Potency [19]

Fc1ccc(Br)cc1
inactive: Potency [1] | Potency [2] | activity change, positive = activation [3] -0.613% and 3.34% | outcome [4] | Potency [5] | outcome [6] | outcome [7] | Potency [8] | Potency [9] | outcome [10] | max response [20] 11.6% and 0.497% | Potency [11] | Potency [12] | outcome [13] | Potency [14] | Potency [15] | Potency [16] | Potency [17] | outcome [18] | Potency [19]
